PubChem BioAssay AID686978 (National Center for Advancing Translational Sciences (NCATS), 2013)
Out of some 420,000 compounds screened, about 64,000 (15%) were called active. Another 27% or so got no clear call; they are omitted. Calls come from the whole dose curve; as a rule, active = well fitted inhibition curve with a large enough effect; inconclusive = small, poorly fitted or top-dose-only effect; inactive = flat fitted curve, though single readings scatter. A selection follows. A call without a number means that no potency is given here.

Assay: qHTS for Inhibitors of human tyrosyl-DNA phosphodiesterase 1 (TDP1): qHTS in cells in absence of CPT; note: nearly all actives have a fitted effect of over 55% in size
Settings: DT40 Tdp1-/- hTDP1 cells, no CPT, ATP luminescence, 48 h; activity change, negative = growth inhibition: at 46.2 µM (top of the series)
In short: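 Chicken DT40 Tdp1-/- cells stably complemented with human TDP1 were seeded at 400 cells/well with DMSO in place of 20 nM camptothecin. After compound pinning, cells grew at least 48 hr at 37 °C; viability read by CellTiter-Glo luminescence.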
Potency is the fitted concentration of half-maximal effect.

SMILES | Potency
CC(=O)c1cccc(NC(=O)CSc2nc3c(c(=O)[nH]2)CCC3)c1 | inactive
CC(NC(=O)Nc1ccccc1)c1ccccc1 (stereo not drawn) | inactive
Cc1nc(SCc2ccc(F)cc2)c([N+](=O)[O-])[nH]1 | inactive
CC(C)CNC(=O)COC(=O)/C=C/c1ccccc1[N+](=O)[O-] | inactive
Cc1ccc(S(=O)(=O)N2CCN(C)CC2)cc1C(=O)NC1CCCCC1 | inactive
O=C(Nc1ccc(S(=O)(=O)N2CCOCC2)cc1)c1ccc2ncsc2c1 | inactive
COc1ccc(NC(=O)CCN2CCCC2)c(OC)c1 | inactive
CCC(=O)OCCNc1nc(-c2ccccc2)nc2ccccc12 | inactive
COc1cccc(-c2ccc(C#N)c(SCC(=O)NCCc3ccc(Cl)cc3)n2)c1 | inactive
O=C1NC(c2cccc(Cl)c2)Nc2ccccc21 (stereo not drawn) | 16.4 µM (active)
NC(=O)Nc1ccc(C(=O)OCC(=O)NC2CCCc3ccccc32)cc1 (stereo not drawn) | inactive
CCC1S/C(=N/N=C/c2ccco2)NC1=O (stereo not drawn) | inactive
CC(C)n1ncc2c(C(=O)Nc3ccc(CC#N)cc3)cc(C3CC3)nc21 | 13 µM (active)
COC(=O)CN1C(=O)[C@H]2[C@@H](/C=C/c3ccccc3)N3C(=O)CN(Cc4ccccc4)C(=O)[C@@]3(Cc3ccccc3)[C@H]2C1=O | inactive
COC(=O)c1ccc(COc2ccc(C#N)cc2)o1 | inactive
COc1cc(NC(=O)c2nn(-c3ccc(C)cc3)c(=O)c3c2c2ccccc2n3C)cc(OC)c1OC | inactive
CN(C)C(=O)c1ccc2c(c1)C1C3CCC(C3)C1C(c1ccccc1)N2 (stereo not drawn) | 18.4 µM (active)
CC(=O)NCc1ccc(S(=O)(=O)NC2CCN(Cc3ccccc3)CC2)cc1 | inactive
CCc1cccc(C)c1NC(=O)COC(=O)CC1CCCC1 | inactive
CCn1nnnc1SCC(=O)Nc1ccc(N(C)C)cc1 | inactive
CCOC(=O)C1CCCN(C(=O)c2cccc3ccccc23)CC1 (stereo not drawn) | inactive
CCN(CCN(C)C)C(=O)c1ccc2nc(C)c(N(C)C(=O)CCc3ccccc3)n2c1 | inactive
O=C(NNC(=O)C1C2CCC(C2)C1C(=O)O)c1ccc(Cl)cc1 (stereo not drawn) | inactive
O=C(O)CSc1nccn1-c1cccc(Cl)c1 | inactive
CCC(C)NC(=O)Cn1c(=O)n(-c2ccc(Cl)cc2)c(=O)c2c3c(sc21)CCCC3 (stereo not drawn) | inactive
COC(=O)Cn1cc(/C=C/[N+](=O)[O-])c2ccccc21 | 14.6 µM (active)

SMILES | Potency
CC1CCCCC12NC(=O)N(CC(=O)N1CCN(c3ccccc3)CC1)C2=O (stereo not drawn) | inactive
Cc1nn(-c2ccccc2)c(C)c1/C=N/NC(=O)CSc1nc2ccccc2c(=O)n1-c1ccccc1 | 18.4 µM (active)
COC(=O)C1=C[C@@H](C(=O)OC)[C@@H]2C3=C(C(=O)[C@]2(C)NC(=O)c2ccccc2)[C@H](C)n2c(=O)n(C)c(=O)n2[C@@H]3C1 | inactive
Cc1nc(CNS(=O)(=O)c2cc([N+](=O)[O-])ccc2C)cs1 | inactive
CCOC(=O)c1c(NC(=O)CSc2nnc(C)c(=O)[nH]2)sc2c1CCC2 | inactive
COc1ccc(NS(=O)(=O)c2ccc(NC(=O)c3ccc(N(C)S(C)(=O)=O)cc3)cc2)cc1 | 8.2 µM (active)
O=C(CNC(=O)c1ccccc1F)c1ccc(Br)cc1 | inactive
O=S(=O)(NC1CC1)c1ccc(Cl)cc1 | inactive
Cc1ccc(C(=O)OC2=CC(=O)CC(C)(C)C2)cc1 | inactive
Cc1ccccc1N/N=C/c1ccc(N2CCOCC2)cc1 | inactive
CCOC(=O)c1c(C)oc2nc(C)nc(Nc3ccc(CC)cc3)c12 | inactive
COc1ccc(NC(=O)N(C)C[C@H]2Oc3ccc(NC(=O)C4CC4)cc3C(=O)N([C@H](C)CO)C[C@@H]2C)cc1 | inactive
CCOC(=O)c1ccc(N2C(=O)CC(N3CC(C)OC(C)C3)C2=O)cc1 (stereo not drawn) | inactive
O=C(NC1CCN(Cc2ccccc2)CC1)c1c(F)cccc1F | inactive
CCCN(C/C=C\I)[C@@H]1CCc2cccc(O)c2C1 | 21.1 µM (active)
COc1ccc(CN2CCC(c3nc4ccc(Cl)cc4[nH]3)CC2)cc1 | 20.6 µM (active)
Cc1ccc(C(=O)NNC(=O)OC(C)(C)C)c(Cl)c1 | inactive
C#CCCCCCCCCCCCCCCCC(=O)O | inactive
Cc1cc(C(=O)CCC(=O)NNC(=O)c2ccccc2O)c(C)s1 | inactive
COC(OC)c1ccnc(SCc2ccccc2Cl)n1 | inactive
Cc1ccc(S(=O)(=O)N(C)C)cc1NC(=O)COC(=O)c1c(C)noc1C | inactive
COc1ccccc1Cn1c(C)nnc1-c1cnn(C)c1N | inactive
COc1ccc(C(=O)N2CCCCC2c2cc(C(=O)Nc3ccc(F)c(Cl)c3)no2)cc1 (stereo not drawn) | 23.1 µM (active)
COc1ccc2c(c1)C(C)=CC(C)(C)N2C(=O)CNCc1ccc2c(c1)OCO2 | 20.6 µM (active)
CCOCCCNC(=O)Cc1cc(=O)[nH]c(=O)[nH]1 | inactive
O=C1CC(c2ccccc2)CC(O)=C1C=NCCN1CCOCC1 (stereo not drawn) | inactive

SMILES | Potency
CC1(C(=O)NCc2ccc(F)c(F)c2)Cc2c(-c3ccc4c(c3)OCO4)ccnc2O1 (stereo not drawn) | 2.91 µM (active)
Cn1ccnc1-c1nnn(-c2ccc(F)cc2)n1 | inactive
O=C(CSc1nc2c(c(=O)[nH]1)CN(Cc1ccc(F)cc1)CC2)Nc1ccccc1Cl | inactive
Cc1cc(C)cc(NC(=O)COC(=O)c2cc(C)oc2C)c1 | inactive
CCOC(=O)N1CCN(Cc2nc(N)nc(Nc3ccc(C)cc3)n2)CC1 | inactive
O=C(c1ccccc1-c1ccccc1)N1CCOCC1 | inactive
COc1ccccc1NS(=O)(=O)c1ccc(C)c(C(=O)NNC(=O)c2csc(N3CCOCC3)n2)c1 | inactive
N#Cc1cccc(NC(=O)CN2CCCCCC2)c1 | inactive
O=C(NCCCN1CCN(C2CCCCC2)CC1)Nc1ccccc1C(F)(F)F | inactive
Nc1cc(N)nc(SCc2cccc(F)c2)n1 | inactive
O=C(NOCc1ccccc1)c1cccc([N+](=O)[O-])c1 | inactive
CC1(C)OC(=O)C2=C(C[C@@H](C3CCCCC3)O[C@@H]2c2ccc(Cl)cc2)O1 | 20.6 µM (active)
O=C(CCCOc1ccc(Cl)cc1Cl)NNC(=O)C1CCC1 | inactive
COc1cccc2c(O)cc(=O)n(C)c12 | inactive
CCCNC(=O)CCc1c(C)nc2c(c(C)nn2-c2ccccc2)c1C | inactive
C/C(=N\NS(=O)(=O)c1cccc([N+](=O)[O-])c1)c1cc2ccccc2o1 | inactive
C#CCOCCOCCOCCNc1nc(N2CCN(C(=O)CCCCCCCCCCNC(=O)[C@H]([C@@H](C)CC)n3cc(CCCCN=C(N)N)nn3)CC2)nc(N2CCN(C(=O)CCCCCCCCCCNC(=O)[C@H](CO)n3cc(CCCSC)nn3)CC2)n1 | 8.2 µM (active)
CC(=O)OC(C(=O)NCCc1ccccc1)c1cccnc1 (stereo not drawn) | inactive
Cc1ccccc1/C=C\c1nc(O)c([N+](=O)[O-])c(=O)[nH]1 | inactive
O=C(O)c1ccc(NC(=O)c2ccc(COc3ccc(Cl)cc3)o2)cc1 | inactive
CC(C)C[C@@H](COCc1ccc(Cl)cc1)N1CCN(C(=O)c2ccc(Cl)cc2Cl)CCC1=O | 16.4 µM (active)
COc1cc(OC)nc(N/N=C(\c2ccccc2)c2ccncc2)n1 | inactive
Cn1nnnc1NCc1ccc(Cl)c(Cl)c1 | inactive
COC(=O)CSc1snnc1-c1ccc(Cl)c(Cl)c1 | inactive
CN(CCN1CCOCC1)Cc1nc(-c2ccc3c(c2)OCO3)no1 | inactive
COc1ccc(/C(N)=N/OC(=O)Oc2ccccc2)cc1 | inactive

SMILES | Potency
C=CCNc1nc(Nc2ccc(Cl)cc2)nc(OC)n1 | inactive
COc1ccc(NC(=O)NC2CC3CCCC(C2)N3Cc2ccccc2)cc1 (stereo not drawn) | inactive
O=[N+]([O-])c1c(NCCO)cc(Sc2nc3ccccc3s2)c2nonc12 | 1.03 µM (active)
Cc1ccccc1NC(=O)NC1(C(=O)N2CCCC2)CCCCC1 | inactive
C#CCSc1nnc(-c2sc3ccccc3c2Cl)o1 | inactive
O=C(O)C1CC=CCC1C(=O)Nc1ccccc1C(=O)N1CCN(c2ccccc2)CC1 (stereo not drawn) | 20.6 µM (active)
O=C(COc1cc(Cl)c(Cl)cc1Cl)NCCc1ccccn1 | inactive
Cc1cccc(C)c1OC(=O)CSc1nnc(-c2ccccc2)o1 | inactive
COc1ccc2oc(=O)c(C(=O)NCc3ccccn3)cc2c1 | inactive
O=C(OCC(=O)c1cccs1)c1ccc([N+](=O)[O-])o1 | inactive
COC(=O)Cc1ccc(OCC(=O)NC2CCCC2)cc1 | inactive
O=C(CSc1nnc(-c2ccc(NS(=O)(=O)c3ccccc3)cc2)o1)NCC1CCCO1 (stereo not drawn) | inactive
N#Cc1ccc(OCC(=O)NC(=O)NC2CCS(=O)(=O)C2)cc1 (stereo not drawn) | inactive
Cc1cc(C)cc(NC(=O)Cc2csc(C)n2)c1 | inactive
Cc1ccc(OCC(=O)Nc2ccc(OCc3cc(=O)n4c(C)csc4n3)cc2)cc1C | inactive
COc1cc(C2C(C(=O)c3sc(C)nc3C)=C(O)C(=O)N2CCN(C)C)cc(OC)c1OC (stereo not drawn) | inactive
O=c1c2c3c(sc2n(CCN2CCCC2)c(=O)n1Cc1ccccc1)CCCCC3 | 11.6 µM (active)
CC1C(=O)N(Cc2ccccc2)c2ccccc2N1C(=O)c1ccccc1 (stereo not drawn) | 13 µM (active)
Cc1ccc(-c2noc(CCC(N)=O)n2)cc1 | inactive
C/C(=C\C(=O)c1cccnc1)Nc1ccc(C)c(C)c1 | inactive
COc1ccc(/C=N/Nc2ccccc2C(=O)O)cc1 | inactive
CC(C)CCNC(=O)Cn1c(=O)oc2cc(S(=O)(=O)N3CC(C)CC(C)C3)ccc21 (stereo not drawn) | 16.4 µM (active)
CC1(C)CC(N2CCN(C(c3ccccc3)c3ccccc3)CC2)=CC(=[N+]2CCCCC2)C1 | 0.164 µM (active)
Cc1ccc(C(CC(=O)O)Nc2nc(N3CCCCC3)nc(N3CCCCC3)n2)cc1 (stereo not drawn) | inactive
CCCCN(C)CCNC(=O)C1CCCN(S(=O)(=O)c2cccc3nsnc23)C1 (stereo not drawn) | inactive
